Assay results taken from PubChem BioAssay AID2358 (The Scripps Research Institute Molecular Screening Center, 2010).
The whole screen tested about 1,900 compounds, of which about 1,000 (53%) were called active.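 The calls were made as follows: active = mean PP1 inhibition above a set limit taken from the earlier primary screen (cut at about 15% in these data); inactive = the rest.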 The set was probably picked from earlier hits. Not all results are given here.

Target: Serine/threonine-protein phosphatase PP1-alpha catalytic subunit (Homo sapiens) (UniProt P62136)
Sequence (P62136 whole entry, looked up): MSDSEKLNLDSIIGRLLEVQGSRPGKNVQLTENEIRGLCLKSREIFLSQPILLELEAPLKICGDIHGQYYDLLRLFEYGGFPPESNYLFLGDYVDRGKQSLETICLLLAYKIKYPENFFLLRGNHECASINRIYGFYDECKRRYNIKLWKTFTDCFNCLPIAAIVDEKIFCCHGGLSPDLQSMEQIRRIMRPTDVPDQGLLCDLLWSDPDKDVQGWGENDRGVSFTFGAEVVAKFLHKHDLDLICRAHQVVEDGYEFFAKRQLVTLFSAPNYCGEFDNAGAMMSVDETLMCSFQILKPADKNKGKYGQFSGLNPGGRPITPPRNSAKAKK
Experiment: inhibition of human PP1-alpha enzyme activity – biochemical, fluorescence, OMFP substrate, triplicate, confirmation (AID 2358)
Details: purified PP1alpha, at 6.7 µM, active compounds read high

**Q.** Which inhibition does the source give for c1ccc(-c2nccc(-c3ccc(-n4cnc5ccccc54)cc3)n2)nc1 here?
**A.** 65.5% (active)

**Q.** For CCCc1ccc(OCC(=O)NNC(=S)NC(=O)c2ccco2)cc1, which inhibition is on record?
**A.** 14.1% (inactive)

**Q.** O=C(Nc1nc(-c2ccco2)c(-c2ccco2)s1)c1ccco1 was tested. Which inhibition did it give?
**A.** 2.84% (inactive)

**Q.** Which inhibition does the source give for Cc1cc(-c2csc(N)n2)c(C)n1-c1ccccc1 here?
**A.** 10.2% (inactive)

**Q.** Oc1c(CN2CCN(c3ccc(F)cc3)CC2)cc(Cl)c2cccnc12 was tested. Which inhibition did it give?
**A.** 39.1% (active)

**Q.** Cc1ccc(-c2cc(C(=O)N/N=C/C=C/c3ccco3)c3ccccc3n2)cc1C was tested. Which inhibition did it give?
**A.** 9.2% (inactive)

**Q.** How did the inhibition turn out when COCCCNC(=O)C1CC(=O)N(c2ccc(C)cc2)C1 (centres undefined) was run?
**A.** -1.39% (inactive)

**Q.** Which inhibition does the source give for COCCN(CCOC)S(=O)(=O)c1ccc(C(=O)Nc2nc3c(s2)CCc2ccccc2-3)cc1 here?
**A.** 34.5% (active)

**Q.** Cc1cc(N2C(=O)C(O)=C(C(=O)c3ccc(C)o3)C2c2ccc(OCc3ccccc3)cc2)no1 (centres undefined) was tested. Which inhibition did it give?
**A.** 32.6% (active)

**Q.** For NC(N)=N/N=C/c1ccc(OCc2ccc(Cl)cc2Cl)cc1, which inhibition is on record?
**A.** 17.3% (active)

**Q.** How did the inhibition turn out when CCC(=C/c1sc2ccc3ccccc3c2[n+]1C)/C=C1\Sc2ccc3ccccc3c2N1C was run?
**A.** 62.5% (active)

**Q.** How did the inhibition turn out when O=[N+]([O-])c1ccccc1/C=N/n1c(COc2ccccc2)n[nH]c1=S was run?
**A.** -1.61% (inactive)

**Q.** CCCCn1c(SCc2ncc(-c3ccccc3)o2)nc2cc(S(N)(=O)=O)ccc21 was tested. Which inhibition did it give?
**A.** 11% (inactive)

**Q.** CC(C)OC(=O)c1cc(NC(=O)C2C3CCC(O3)C2C(=O)O)cc(C(=O)OC(C)C)c1 (centres undefined) was tested. Which inhibition did it give?
**A.** 5% (inactive)

**Q.** With C=CCN(CC=C)S(=O)(=O)c1ccc(C(=O)Nc2nc3c(s2)CCc2ccccc2-3)cc1 as the compound, how does the inhibition read?
**A.** 27.9% (active)

**Q.** CS(=O)(=O)c1ccc2c(c1)SC1=NC(=O)/C(=C/c3ccco3)C(=N)N12 was tested. Which inhibition did it give?
**A.** 7.76% (inactive)

**Q.** With O=C(Nc1nnc(-c2ccccc2)o1)c1cc(-c2cccs2)nc2ccccc12 as the compound, how does the inhibition read?
**A.** 28.1% (active)

**Q.** For Cc1cc(N/N=C\c2ccc(Br)cc2)nc(-n2nc(C)cc2C)n1, which inhibition is on record?
**A.** 21.7% (active)

**Q.** Which inhibition does the source give for COc1cccc(/C=N/NC(=O)c2[nH]nc3c2CCc2ccccc2-3)c1O here?
**A.** 36% (active)

**Q.** For C=CCn1c(=NC(=O)c2ccc(S(=O)(=O)N3CCCC3)cc2)sc2cc(NC(C)=O)ccc21, which inhibition is on record?
**A.** 23.1% (active)

**Q.** For CCn1c(SCC(=O)Nc2cc(C)ccc2C)nnc1-c1cnccn1, which inhibition is on record?
**A.** -2.85% (inactive)

**Q.** Which inhibition does the source give for Cc1ccc(-n2nc3ccc(NC(=O)/C=C/c4ccco4)cc3n2)cc1C here?
**A.** 14.7% (inactive)

**Q.** With O=C(N=C1SC2CS(=O)(=O)CC2N1c1cc(Cl)ccc1Cl)C1CC1 (centres undefined) as the compound, how does the inhibition read?
**A.** -1.43% (inactive)

**Q.** OCCCN1c2ccccc2Nc2nnc(-c3ccccc3)cc21 was tested. Which inhibition did it give?
**A.** 27.3% (active)
